Screening results as filed in PubChem BioAssay.
Sampled rows, rich in hits. Any-hit rate of the full collection: about 4.6%.
USP8 block = inhibitors of human USP8 deubiquitinase; purified USP8, Ub-rhodamine cleavage fluorescence, 30 min; inhibition, % at 20 µM; 47,000 compounds, 4.2% hits; AID 1645853
USP7 inh = blocks human USP7 ubiquitin-rhodamine cleavage. Q93009. purified USP7, Ub-rhodamine cleavage fluorescence. inhibition, % at 20 µM. 47,000 compounds, 0.3% hits
UCHL1 inh = human UCHL1 deubiquitinase inhibition. P09936. purified UCHL1, Ub-rhodamine cleavage fluorescence. inhibition, % at 20 µM. 47,000 compounds, 0.2% hits. AID 1645859
USP10 inh = blocks human USP10 ubiquitin-rhodamine cleavage | Q14694 | purified USP10, Ub-rhodamine fluorescence, 60 min | inhibition, % at 20 µM | 47,000 compounds, 1.1% hits | AID 1645856
Target sequence (Q14694 whole entry, looked up): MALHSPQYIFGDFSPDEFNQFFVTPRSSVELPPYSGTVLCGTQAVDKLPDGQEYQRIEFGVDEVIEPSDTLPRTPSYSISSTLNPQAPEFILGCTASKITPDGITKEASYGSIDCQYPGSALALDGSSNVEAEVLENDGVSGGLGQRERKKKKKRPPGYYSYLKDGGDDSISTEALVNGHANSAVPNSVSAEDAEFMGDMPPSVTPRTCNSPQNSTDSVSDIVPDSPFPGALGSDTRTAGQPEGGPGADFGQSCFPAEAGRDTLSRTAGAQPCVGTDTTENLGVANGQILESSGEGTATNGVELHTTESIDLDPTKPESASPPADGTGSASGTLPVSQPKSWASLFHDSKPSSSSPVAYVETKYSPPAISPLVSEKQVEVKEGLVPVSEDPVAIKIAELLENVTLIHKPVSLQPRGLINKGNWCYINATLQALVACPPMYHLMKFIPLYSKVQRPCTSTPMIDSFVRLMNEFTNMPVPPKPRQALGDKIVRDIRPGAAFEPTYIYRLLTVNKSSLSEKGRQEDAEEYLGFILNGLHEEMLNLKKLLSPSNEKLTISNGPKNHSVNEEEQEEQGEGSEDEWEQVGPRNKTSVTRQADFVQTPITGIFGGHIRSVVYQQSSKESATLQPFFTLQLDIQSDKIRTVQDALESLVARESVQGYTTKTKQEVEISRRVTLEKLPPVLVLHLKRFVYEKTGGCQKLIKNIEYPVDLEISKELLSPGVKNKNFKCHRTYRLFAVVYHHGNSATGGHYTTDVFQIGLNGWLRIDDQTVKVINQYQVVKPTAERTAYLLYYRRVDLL
An asterisk follows results filed as active. Rule as the data show it: active = inhibition above about 30%; inactive = the rest.

SMILES	USP8 block	USP7 inh	UCHL1 inh	USP10 inh
Nc1ncnc2c1ncn2[C@@H]1O[C@H](CO)C[C@@H]1O	17	30*	16	28
CCn1cc(-c2cc(C(=O)N3C[C@@H]4C[C@@]5(C)[C@H](CCC[C@@H]35)N4)on2)cn1	-15	4	4	-2
CC(OC(=O)c1ccc(N2CCCC2=O)cc1)C(=O)Nc1ccc2c(c1)OCO2 (stereo not given)	56*	3	0	0
c1cc2c(cc1-c1cc(C3CCCCCN3)no1)OCO2 (stereo not given)	-1	3	1	-1
Cc1cc(=O)[nH]c(SCC(=O)c2cc(C)n(CCC3=CCCCC3)c2C)c1C#N	49*	5	5	45*
CS(=O)(=O)NC1CCCN(C(=O)Nc2cccc3ccccc23)C1 (stereo not given)	93*	-8	5	-8
COc1ccc(C(O)CN2CCc3c(nc(-c4cccs4)n3C)C2)cc1 (stereo not given)	-11	-5	-6	-6
Cc1nc(CC(=O)Nc2cc(F)cc(F)c2)sc1C(=O)NC1CC1	61*	-5	5	-3
COc1ccc(NC(=O)CN(C2CCCCC2)S(=O)(=O)c2ccc(Cl)cc2)c(OC)c1	6	7	6	7
CCN1C(=O)C2(CCN(C(=O)N(C)C)CC2)CC12CCNCC2	-6	6	4	0
O=C(Cc1ccc(-n2c(=O)c3ccccc3n(Cc3cc(=O)n4ccccc4n3)c2=O)cc1)NCCc1ccccc1	49*	16	9	12
CCc1ccccc1NC(=O)CN1C(=O)C2CCCC2=Nc2ccccc21 (stereo not given)	34*	11	0	34*
N#Cc1ccc(OCC(=O)Nc2ccc(-c3cn4ccsc4n3)cc2)cc1	46*	10	2	-3
CC1CCc2c(sc(NC(=O)c3cccc(S(C)(=O)=O)c3)c2C(N)=O)C1 (stereo not given)	75*	12	1	12
CC(C)N1CCC2(CC1)Nc1ccccc1C(=O)N2Cc1ccccc1	17	-2	-3	-8
CC(OC(=O)c1cc(S(=O)(=O)Nc2ccc(S(C)(=O)=O)cc2)ccc1Cl)C(=O)Nc1ccc([N+](=O)[O-])cc1C(F)(F)F (stereo not given)	-85	1	3	18
CCn1c(=O)c(-c2ccc(C(=O)Nc3cc(C)ccc3OC)cc2)nc2cccnc21	10	2	-1	0
O=C(COc1ccc(F)cc1)Nc1cc(F)c2nc(N3CCOCC3)ccc2c1	41*	-17	-14	-11
Cc1cccc(-n2ccc(=O)c(-c3nc(-c4ccc(Cl)c(F)c4)no3)n2)c1	11	3	1	0
O=S(=O)(Cc1ccc(F)cc1)c1c[nH]c2ccccc12	68*	1	4	2
COc1ccc(Nc2c3ccccc3nc3c2c(C)nn3C)cc1C(=O)O	-7	3	3	-4
COC(=O)c1ccccc1NC(=O)c1sccc1Oc1ccc(F)cc1[N+](=O)[O-]	12	10	6	2
COCCOc1ccc(CCC(=O)O)cc1NC(=O)c1ccc(Cl)cc1	-37	0	-4	1
Cc1ccc(-n2cc(C(=O)NCc3ccccn3)nn2)cc1C	15	5	5	3
O=C(CSc1nc2ccccc2[nH]1)Nc1cccc2c1OCCO2	-10	12	13	19
SMILES	USP8 block	USP7 inh	UCHL1 inh	USP10 inh
Cc1ccc(Cl)cc1NC(=O)CSc1nc2cn(C)nc2c(=O)n1CC1CC1	61*	-30	2	2
O=C(N[C@@H]1[C@@H](c2ccccc2)[C@@H](CO)N2CCCC[C@H]12)C1CCC1	-62	-47	-39	-5
Cc1cc(C(=O)NC2CCN(Cc3ccccc3)CC2)c(C)o1	-7	-4	-4	-11
CN(C)C=Nc1nc2nccc(-c3ccc(Oc4ccccc4)cc3)n2n1	1	-15	0	-2
O=C(Nc1cccc(-c2noc(C3CCC3)n2)c1)C1CC(=O)N(c2ccccc2)C1 (stereo not given)	42*	-1	1	11
COc1ccc(OC)c(NC(=O)c2ccc3noc(-c4ccc(C)cc4)c3c2)c1	1	15	8	-4
O=C(Cn1cc(C(=O)C2CC2)c2ccccc21)NCCOc1ccc(Cl)cc1	32*	10	0	1
COc1ccc(-n2ccc(=O)c(-c3nc(-c4ccccc4C)no3)n2)cc1	34*	15	3	5
CCn1c(=O)n(CC(=O)c2ccc(Cl)cc2)c2c(C(N)=O)nc(-c3ccco3)nc21	49*	40*	22	6
CC(C)c1ccc(NC(=O)COC(=O)c2ccc(NS(=O)(=O)c3ccc4c(c3)OCCO4)cc2)cc1	-8	17	4	51*
COc1ccccc1NC(=O)c1nc(-c2cn(-c3cccc(F)c3)nn2)no1	96*	14	12	42*
COc1ccc2c(c1)c(=O)c(C(=O)c1ccc(Cl)cc1)cn2CC(=O)Nc1ccc(Cl)cc1	16	0	-4	-2
O=C(CSc1nc(-c2ccccc2)c2ccccc2n1)NCc1ccc(C(=O)O)cc1	19	6	1	1
O=C(Nc1ccccc1)c1sccc1Oc1ccc([N+](=O)[O-])c(C(F)(F)F)c1	44*	-4	5	8
COc1ccc(CC(=O)N2CCC3(CC2)NCCc2[nH]cnc23)cc1	24	2	0	-5
COc1ccc(NC(=O)CN2CC(C)Sc3ccccc32)cc1 (stereo not given)	44*	2	1	-4
COc1ccc(CC(=O)NCC(=O)N2CCC3(CC2)NCCc2[nH]cnc23)cc1	34*	0	-1	-6
O=C(COC(=O)c1ccc(NS(=O)(=O)c2ccc(F)c(F)c2)cc1)Nc1ccc(OCc2ccccc2)cc1	2	4	0	53*
COc1ccc(CNC(=O)CCc2nnc3n(Cc4ccccc4Cl)c(=O)c4ccccc4n23)cc1	38*	7	9	14
O=C(CCCn1c(=O)c2ccccc2n(CC(=O)NCc2ccccc2Cl)c1=O)NCc1ccc2c(c1)OCO2	73*	27	6	57*
O=C(CSc1ccccc1)Nc1cccc2nsnc12	53*	3	4	9
CCOc1ccc(CC(=O)Nc2ccc(-c3cn4cccnc4n3)cc2)cc1	40*	-24	22	14
CCCC(=O)N1CCCC1c1nnc(C(=O)Nc2ccc(C)cc2)s1 (stereo not given)	0	-7	2	-1
